Most compounds without a hit are left out; they make up all but 1.7% or so of the library.
LNCaP diff act – promotes differentiation of LNCaP prostate cells | flow cytometry side scatter, 4 d | side scatter shift, % at 10 µM | hit rate 0.56% among 24,000;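 active = side scatter shift above 30%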;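 also: androgen-responsive LNCaP prostate cancer cells in charcoal-stripped serum medium; percent of cells past a gate set so DMSO wells show 10% shift; higher shift means more granular cells and more differentiation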
FPRL1 ligand – ligands of human FPRL1, also counter-screen for FPR ligands; P25090; FPRL1-expressing cells, fluorescent ligand binding inhibition, flow cytometry; inhibition, % (no concentration beside the values); hit rate 0.3% among 24,000; AID 441;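 also: 0% = buffer alone and 100% = receptor blocker peptide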
S aureus QS inh – blocks AIP-induced quorum sensing reporter in S. aureus; S. aureus RN6390 RNAIII-GFP reporter, flow cytometry 3 h; inhibition, % at 2 µM; hit rate 0.3% among 24,000;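 active = share of bacteria positive for the green fluorescent reporter and its mean brightness both inhibited by 50% or more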;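 also: 0% = AIP-stimulated control and 100% = unstimulated bacteria without AIP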
FPR binder – ligands of human FPR, also counter-screen for FPRL1 ligands. FPR-expressing cells, fluorescent ligand binding, flow cytometry. inhibition, % (no concentration beside the values). hit rate 0.74% among 24,000. P21462;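 also: 0% = buffer wells and 100% = receptor blocker peptide wells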
Target sequence (P21462 whole entry, looked up): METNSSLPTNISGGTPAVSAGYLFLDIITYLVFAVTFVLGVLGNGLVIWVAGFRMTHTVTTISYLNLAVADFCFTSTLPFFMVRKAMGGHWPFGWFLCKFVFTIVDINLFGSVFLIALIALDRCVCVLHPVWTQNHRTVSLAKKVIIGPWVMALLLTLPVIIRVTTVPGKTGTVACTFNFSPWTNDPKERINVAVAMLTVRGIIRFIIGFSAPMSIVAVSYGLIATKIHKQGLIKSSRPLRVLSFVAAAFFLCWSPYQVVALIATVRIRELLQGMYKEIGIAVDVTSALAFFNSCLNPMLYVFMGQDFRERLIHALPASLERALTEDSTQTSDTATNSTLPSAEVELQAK
* hit, by the source's call; x = not tested or not shown. Rule as the data show it, unless noted: active = inhibition above about 30%; inconclusive = no clear call, values can overlap the other calls; inactive = below that.

SMILES	LNCaP diff act	FPRL1 ligand	S aureus QS inh	FPR binder
Cn1nc(-c2ccc(Cl)cc2)c2cc(C(=O)NCCN3CCOCC3)sc21	9	3	2	-1
CCCCN(CC)CCNC(=O)c1cc2c(C)nc3ccccc3c2o1	6	-1	1	-3
CCN1CCCC1CNC(=O)c1cc2c(C)nc3ccccc3c2o1 (stereo not given)	15	4	-3	2
CN1CCN(c2ccccc2NS(=O)(=O)c2ccc3c(c2)CCN3C(=O)C2CCC2)CC1	46*	-4	4	1
CCOC(=O)Nc1ccc(OC)cc1S(=O)(=O)N1CCCCC1	14	51*	0	63*
O=C(C1=C(O)C(=O)N(CCN2CCOCC2)C1c1ccccc1)c1cccs1 (stereo not given)	x	28	x	44*
O=C1C2ON(c3ccccc3)C(c3cccnc3)C2C(=O)N1c1ccccc1 (stereo not given)	8	5	-1	23
Clc1cccc(-c2nnc3sc(-c4ccccc4)nn23)c1	32*	5	2	2
Cn1c(=O)n(CCc2ccccc2)c(=O)c2c1nc1n2CCN1Cc1ccco1	3	-6	96*	2
COCCCN1C(=O)C(=O)/C(=C(/O)c2ccccc2)C1c1ccc2c(c1)OCO2 (stereo not given)	x	0	x	54*
CCCCn1c(NC(C)=O)c(C#N)c2nc3ccccc3nc21	x	4	x	66*
CCOC(=O)c1c(C)oc2c(CC(=O)c3ccccc3)c(Cl)c(O)c(O)c12	x	x	-1	x
O=C(COc1ccc(S(=O)(=O)N2CCCC2)cc1Cl)NC1CC1	36*	1	0	3
CSc1ccc(C2C(C#N)=C(N)Oc3c2ccc(=O)c2c(C)oc(C)c32)cc1 (stereo not given)	33*	-9	0	-27
COc1cc(NC(=O)c2cccc3c2C(=O)N(Cc2cccnc2)C3)cc(OC)c1OC	15	-2	-2	2
Cc1ccc(NC(=O)c2oc3ccccc3c2NC(=O)c2ccc3c(c2)OCO3)cc1	7	12	9	0
CSc1ccc(C2C(C#N)=C(N)N(c3ccccc3)C3=C2C(=O)CCC3)cc1 (stereo not given)	5	-1	0	3
Cc1ccccc1-c1nc(CN2CCC(C(=O)NCCCN3CC(C)CC(C)C3)CC2)c(C)o1 (stereo not given)	75*	3	8	1
Cc1nc2ccccc2c2oc(C(=O)N3CCc4ccccc43)cc12	3	26	-2	38*
Cc1oc(-c2ccccc2F)nc1CN1CCC(C(=O)NCCC2=CCCCC2)CC1	14	0	16	-4
COc1ccccc1NC(=O)c1nc[nH]c1C(=O)Nc1ccccc1OC	35*	5	1	-4
COc1ccccc1C1/C(=C(/O)c2ccccc2)C(=O)C(=O)N1CC(C)O (stereo not given)	6	-3	-1	42*
COc1ccccc1C1/C(=C(/O)c2ccccc2)C(=O)C(=O)N1CCO (stereo not given)	16	-2	-2	51*
COc1ccc(Oc2c(C)oc3cc(OC(=O)N4CCOCC4)ccc3c2=O)cc1	11	6	-1	1
CC(=O)NC(Cc1cc(C)ccc1C)C(=O)N1CCN(C(=O)Nc2ccc(C(C)=O)cc2)CC1 (stereo not given)	4	7	0	35*
SMILES	LNCaP diff act	FPRL1 ligand	S aureus QS inh	FPR binder
Cc1cc2oc(C(=O)NC3CCS(=O)(=O)C3)c(C)c2cc1C (stereo not given)	12	51*	0	48*
C=CCn1c(NC(=O)c2ccccc2Cl)c(C#N)c2nc3ccccc3nc21	x	-7	x	4
O=C(OCn1nnc2ccccc2c1=O)c1cc2ccccc2o1	12	8	1	-2
CC1CCN(c2nc(-c3ccco3)c3c(c2C#N)CC(C)(C)OC3)CC1	2	-6	-3	-10
Cc1ccc(C)c(Cn2c(=O)c3c(nc4n3CCN4Cc3ccco3)n(C)c2=O)c1	7	0	9	8
COc1ccc(CCN(C)CCCC(C#N)(c2ccc(OC)c(OC)c2)C(C)C)cc1OC (stereo not given)	3	-2	0	-5
N#CC1=C(N)Oc2n[nH]c(-c3cccs3)c2C1c1cccs1 (stereo not given)	6	12	-2	11
COCCCN1C(=O)C(O)=C(C(C)=O)C1c1ccccn1 (stereo not given)	12	-3	0	7
COCCN1Cc2cccc(C(=O)NCc3ccc4c(c3)OCO4)c2C1=O	12	33*	-8	25
Cc1sc(NC(=O)C2CCCCC2C(=O)O)c(C(N)=O)c1-c1ccc(C(C)(C)C)cc1 (stereo not given)	x	3	x	49*
